Bioassay records deposited in PubChem by National Center for Advancing Translational Sciences (NCATS).
This is a sample that favours compounds with a hit; in the whole collection about 4.2% have one here.
PLK1 PBD block: PLK1 (human) polo-box domain binding inhibition; Plk1 PBD binding of FITC phosphopeptide, fluorescence polarization; hit rate 2.8% among 360,000; AID 720504; Potency, µM, for the others: max response, negative = inhibition, hits mostly inhibitors; P53350; also: potency is read from the fitted curve at half-maximal effect; series mostly up to about 57 µM; % is scaled to controls: 0 for no effect and ±100 for the full control effect; nearly all actives have a fitted effect of over 65% in size
Sfp inh: Sfp phosphopantetheinyl transferase inhibition; AID 1490; hit rate 3.5% among 310,000; Potency, µM, without a hit: largest response in the series, negative = inhibition, most hits filed as inhibitors; Biochemical Sfp PPTase activity, qHTS;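 also: the enzyme is Sfp with the accession as filed and its product quenches rhodamine fluorescence; potency is read from the fitted curve at half-maximal effect; 0% = enzyme reaction without inhibitor and -100% = no enzyme wells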
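Reaction rates are the 30-min fluorescence difference (ex 525, em 598 nm) in wells containing 15 nM Sfp, 5 uM rhodamine-CoA and 12.5 uM BHQ-2-YbbR at pH 7.6 with 10 mM MgCl2.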
12-LOX inh: inhibitors of human 12S-lipoxygenase ALOX12. purified 12hLO, xylenol orange hydroperoxide absorbance. Potency, µM (top dose mostly 108 µM), inactives show at the top dose activity change, negative = inhibition, usual class: inhibitors. hit rate 1.1% among 580,000; also: potency is read from the fitted curve at half-maximal effect; % is scaled to controls: 0 for no effect and ±100 for the full control effect
Target sequence (P18054 whole entry, looked up): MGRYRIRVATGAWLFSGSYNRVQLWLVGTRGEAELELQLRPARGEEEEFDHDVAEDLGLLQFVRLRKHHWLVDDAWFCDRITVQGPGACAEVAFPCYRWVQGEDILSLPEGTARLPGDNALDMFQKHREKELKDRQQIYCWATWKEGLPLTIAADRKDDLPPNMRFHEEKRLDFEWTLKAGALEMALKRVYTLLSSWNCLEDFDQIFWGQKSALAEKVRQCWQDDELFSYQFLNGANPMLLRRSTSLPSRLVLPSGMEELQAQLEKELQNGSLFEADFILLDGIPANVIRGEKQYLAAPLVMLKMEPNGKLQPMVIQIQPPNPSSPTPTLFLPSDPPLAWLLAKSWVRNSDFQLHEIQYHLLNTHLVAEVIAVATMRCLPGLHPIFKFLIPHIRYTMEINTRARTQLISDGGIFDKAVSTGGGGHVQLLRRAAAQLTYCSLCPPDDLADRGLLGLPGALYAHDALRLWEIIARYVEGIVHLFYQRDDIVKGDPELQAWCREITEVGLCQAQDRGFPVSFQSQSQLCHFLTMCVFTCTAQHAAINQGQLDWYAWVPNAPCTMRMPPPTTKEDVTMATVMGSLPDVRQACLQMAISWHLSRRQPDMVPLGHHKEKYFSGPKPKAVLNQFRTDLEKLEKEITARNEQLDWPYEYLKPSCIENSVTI
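Purified human 12hLO (150 nM final) in 25 mM Hepes, 0.01% Triton X-100, pH 7.0 was preincubated 15 min at room temperature with compound. Then 40 uM arachidonic acid was added, 30 min. Hydroperoxide was read by Fe-XO absorbance ratio 573/405 nm.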
VDR inh: vitamin D3 receptor (human) inhibition. hit rate 0.93% among 400,000. P11473. VDR-SRC2-3 peptide fluorescence polarization, 2 h. Potency, µM, inactives show max response, negative = inhibition, most hits filed as inhibitors; also: potency is read from the fitted curve at half-maximal effect; % is scaled to controls: 0 for no effect and ±100 for the full control effect
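Fluorescence polarization assay of small-molecule disruption of VDR binding to coregulator peptide SRC2-3. Compounds and controls pin-transferred, then read after 2 h incubation at ambient room temperature.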
USP1 UbRho: blocks human USP1/UAF1 cleavage of Ub-Rhodamine; hit rate 50% among 50; Potency, µM (series often up to 56.8 µM), inactives show at the top dose activity change, negative = inhibition, actives largely listed as inhibitors; shares compounds with VDR inh; AID 540327; Ub-Rhodamine cleavage, fluorescence kinetic read
VDR confirm: confirmation of human vitamin D receptor inhibitors; shares compounds with VDR inh; VDR-coactivator inhibition assay, qHTS confirmation; Potency, µM, usual class: inhibitors; hit rate 89% among 840; AID 602199; also: potency is read from the fitted curve at half-maximal effect
VDR FP fluor: confirmation of human VDR-coactivator binding inhibitors, fluorescein label. shares compounds with VDR inh. VDR-coactivator binding, fluorescein fluorescence polarization. Potency, µM (top dose mostly 57.1 µM), without a hit: at the top dose activity change, negative = inhibition, actives largely listed as inhibitors. hit rate 48% among 840. AID 602200; also: potency is read from the fitted curve at half-maximal effect
VDR bla reporter: confirmation of human vitamin D receptor inhibitors in reporter cells; shares compounds with VDR inh; VDR beta-lactamase reporter cells, FRET ratio; cells co-treated with VDR agonist LG190178; Potency, µM (titrated, usually from 46.1 µM), for the others: at the top dose activity change, negative = inhibition, actives largely listed as inhibitors; hit rate 23% among 840; also: potency is read from the fitted curve at half-maximal effect; % is scaled to controls: 0 for no effect and ±100 for the full control effect
VDR viability: cytotoxic in counter-screen for VDR inhibitors; shares compounds with VDR inh; Potency, µM (doses to about 48.3 µM), without a hit: at the top dose activity change, negative = cytotoxicity, most hits filed as cytotoxic; AID 602204; cytotoxicity counter-screen, cell viability, qHTS; hit rate 18% among 840;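 also: potency is read from the fitted curve at half-maximal effect; plate controls were DMSO for no effect and high-concentration cycloheximide for full effect; nearly all actives have a fitted effect of over 75% in size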
* hit, by the source's call; [ ] = another dose, or the depositor's remark. Calls follow the shape of the dose curve; as a rule, active = well fitted curve in the direction sought with a large enough effect; inconclusive = small, poorly fitted or top-dose-only effect, or another doubt; inactive = no such curve, though single readings can be large; an effect the other way counts as inactive or inconclusive.

How did O=[N+]([O-])c1cc(S(=O)(=O)C(F)(F)F)ccc1Sc1nc2ccccc2s1 do in these assays?
PLK1 PBD block: 13µM*; Sfp inh: -9%; 12-LOX inh: 236%; VDR inh: 35µM*; VDR confirm: 9.5*; VDR FP fluor: 3.5µM*; VDR bla reporter: inconclusive; VDR viability: inconclusive

Results for Brc1cccc(-c2nnc(-c3ccccc3)o2)c1 ?
PLK1 PBD block: -6%; Sfp inh: -24%; 12-LOX inh: -27%; VDR inh: 7%

Results for Cc1ccc(OCC(=O)Nc2ccc(N(C)C)cc2)cc1 ?
PLK1 PBD block: -4%; Sfp inh: 10%; 12-LOX inh: inconclusive; VDR inh: 12%

What do the screens show for `CCCOc1ccc(S(=O)(=O)NCCN2CCOCC2)c2ccccc12`?
PLK1 PBD block: -16%; Sfp inh: 3%; 12-LOX inh: -1%; VDR inh: -6%

Results for Cc1ccc(S(=O)(=O)Nc2ccc(O)c3ccccc23)c(C)c1 ?
PLK1 PBD block: 4.2µM*; Sfp inh: 56µM*; 12-LOX inh: inconclusive; VDR inh: 28µM*; VDR confirm: 11*; VDR FP fluor: 10µM*; VDR bla reporter: 9%; VDR viability: inconclusive

Results for O=c1[nH]c(/C=C/c2cccc([N+](=O)[O-])c2)c([N+](=O)[O-])c(=O)[nH]1 ?
PLK1 PBD block: -5%; Sfp inh: -19%; 12-LOX inh: -5%; VDR inh: 28µM*; VDR confirm: 12*; VDR FP fluor: 7.1µM*; VDR bla reporter: 24%; VDR viability: inconclusive

Results for COCCCNC(=O)[C@@H](Cc1ccccc1)NC(=O)CC[C@H]1O[C@@H](n2ccc(=O)[nH]c2=O)[C@H](O)[C@@H]1O ?
PLK1 PBD block: -4%; 12-LOX inh: -3%

What do the screens show for `CCOC(=O)c1sc(NC(=O)CSc2nnc(Cc3ccccc3)o2)c(C#N)c1C`?
PLK1 PBD block: 1.7µM*; Sfp inh: 3.2µM*; VDR inh: 13µM*; VDR confirm: 3*; VDR FP fluor: inconclusive; VDR bla reporter: 73%; VDR viability: -2%

How did Cc1ccc(-c2ccc([C@H]3[C@@H]4C=CCC[C@@]4(C)C(=O)N3Cc3ccccc3)c(F)c2)cc1 do in these assays?
PLK1 PBD block: -2%; Sfp inh: inconclusive; 12-LOX inh: -24%; VDR inh: 5%

How did O=C(NNc1ncnc2c1cnn2-c1ccc(F)cc1)c1cccs1 do in these assays?
PLK1 PBD block: -8%; Sfp inh: 28%; 12-LOX inh: inactive; VDR inh: 8%

What do the screens show for `NC(C(=O)O)c1ccc(O)cc1` (stereo not given)?
Sfp inh: 4%; VDR inh: -2%

What do the screens show for `CSc1cccc(NC(=O)c2sc3nc4n(c(=O)c3c2C)CCC4)c1`?
PLK1 PBD block: -7%; Sfp inh: -19%; 12-LOX inh: -2%; VDR inh: -15%

Results for Cc1cc(C)nc(N/N=C/C2=C(N3CCOCC3)C(=C\c3ccc(Cl)cc3)/CC2)n1 ?
PLK1 PBD block: inconclusive; Sfp inh: -29%; 12-LOX inh: inconclusive; VDR inh: inconclusive

Results for O=C(NNC(=S)NC(=O)c1cccnc1)c1ccc(Cl)cc1 ?
PLK1 PBD block: -27%; Sfp inh: 1%; 12-LOX inh: inconclusive; VDR inh: -12%

How did Cc1ccc(S(=O)(=O)N[C@@H](Cc2ccccc2)C(=O)CCl)cc1 do in these assays?
PLK1 PBD block: inconclusive; Sfp inh: 0%; 12-LOX inh: inconclusive; VDR inh: 5.6µM*; USP1 UbRho: 47µM*; VDR confirm: 9.5*; VDR FP fluor: 7.1µM*; VDR bla reporter: 18µM*; VDR viability: inconclusive

What do the screens show for `CCCCCC(=O)c1c(O)cc(OC)c(Cl)c1O`?
Sfp inh: 3%; 12-LOX inh: 19%; VDR inh: 3%

Results for CS(=O)(=O)NC[C@H]1Cn2c(-c3ccc(F)cc3)cnc2CO1 ?
12-LOX inh: -1%[176 µM]

Results for CC[C@H](C)[C@@H](CN[C@H](C)CNC)NCCC(c1ccccc1)c1ccccc1 ?
PLK1 PBD block: -3%; Sfp inh: 17%; 12-LOX inh: 0%; VDR inh: -13%

Results for O=C(O)C1C2C=CC(C2)C1C(=O)Nc1ccccc1Br (stereo not given) ?
PLK1 PBD block: -12%; Sfp inh: -10%; 12-LOX inh: -26%; VDR inh: -6%

What do the screens show for `Nc1ccc(N2CCCC2)c(S(=O)(=O)Nc2cccc(C(F)(F)F)c2)c1`?
PLK1 PBD block: 4.7µM*; 12-LOX inh: inconclusive; VDR inh: 40µM*; VDR confirm: 11*; VDR FP fluor: inconclusive; VDR bla reporter: -4%; VDR viability: 17%

How did N#CC1=C(N)C(C#N)(C#N)C(c2cccnc2)C2CC(c3ccccc3)CC=C12 (stereo not given) do in these assays?
PLK1 PBD block: 27µM*; Sfp inh: -14%; VDR inh: 25µM*; VDR confirm: inconclusive; VDR FP fluor: 8.9µM*; VDR bla reporter: inconclusive; VDR viability: -16%

How did COc1cc(/C=C/C(=O)c2cccc([N+](=O)[O-])c2)cc(OC)c1OC do in these assays?
PLK1 PBD block: inconclusive; Sfp inh: -15%; 12-LOX inh: -16%; VDR inh: inconclusive; VDR confirm: 2.2*; VDR FP fluor: 2.5µM*; VDR bla reporter: inconclusive; VDR viability: inconclusive

Results for CN(C)Cc1c(C(=O)N/N=C/c2ccc(OCc3c(F)cccc3Cl)cc2)nnn1-c1nonc1N ?
PLK1 PBD block: -7%; Sfp inh: 8%; 12-LOX inh: 11%; VDR inh: -6%

Results for CN1CCN(C(c2ccc(Br)cc2)c2cc(Cl)c3cccnc3c2O)CC1 (stereo not given) ?
PLK1 PBD block: 5.3µM*; Sfp inh: 50µM*; 12-LOX inh: 10µM*; VDR inh: inconclusive; VDR confirm: 7.9*; VDR FP fluor: 3.2µM*; VDR bla reporter: 23µM*; VDR viability: inconclusive

How did Cc1ccc(NN2C(=O)C=C(c3ccc(Cl)cc3)C2=O)cc1 do in these assays?
PLK1 PBD block: 4.7µM*; Sfp inh: inconclusive; 12-LOX inh: inconclusive; VDR inh: 50µM*; VDR confirm: inconclusive; VDR FP fluor: inconclusive; VDR bla reporter: inconclusive; VDR viability: inconclusive

What do the screens show for `O=C1ON=C(c2ccccc2)/C1=C/c1ccccc1`?
PLK1 PBD block: 5.3µM*; Sfp inh: 45µM*; 12-LOX inh: 6.3µM*; VDR inh: 45µM*; VDR confirm: 19*; VDR FP fluor: 6.3µM*; VDR bla reporter: 27%; VDR viability: -15%
